From PubChem BioAssay AID977606 (Broad Institute, 2014)
Among all 1,500 compounds or so, about 430 (29%) were called active. Not all results are given here. Potency and affinity values are given separately. Values without a mark were called inactive. The rule behind the calls is not given here.

Experiment: glucose-independent GLuc insulin release activation – cell-based, INS-1E, Gaussia luciferase, luminescence, cherry-pick, counter-screen for glucose-dependent insulin secretion activators, dose response (AID 977606);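 note: 0% = median of neutral control wells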
Conditions: INS-1E Gaussia luciferase insulin secretion, no glucose, 100% = twice neutral-control luminescence; series mostly up to 35 µM; activation: at the top concentration

Row | SMILES | activation [%]
1 | COc1ccc(C(=O)C2CCCN(Cc3cccn3-c3nccs3)C2)cc1OC (configuration not stated) | -11.6
2 | CN(C)C(=O)c1ccc(-c2ccc([C@@H]3[C@@H](CO)N4C(=O)CN(C(=O)C5CC5)C[C@@H]34)cc2)cc1 | -5.05
3 | Cc1c(O)cnc2nn(-c3ccccc3)c(=N)n12 | -0.377
4 | CCOC(=O)Cc1cc(=O)n2[nH]c(-c3ccc(C)cc3)cc2n1 | -0.415
5 | CN(C)c1ccc(/C=N/NC(=O)c2ccccc2Cl)cc1 | 4.15
6 | CC(C)Oc1ccc(Br)cc1C(=O)N/N=C/c1c[nH]c2ccccc12 | -22
7 | CCNc1nc(Oc2ccc(C#N)cc2)cc(C(F)(F)F)n1 | -1.93
8 | COc1ccc2oc(-c3ccncc3)cc(=O)c2c1 | -9.47
9 | O=C(Nc1ccc2oc(-c3cccnc3)nc2c1)c1ccc2c(c1)OCCO2 | -11.3
10 | O=C(Nc1ccc(NC(=O)c2cccs2)cc1)c1ccc2c(c1)OCO2 | -4.2
11 | CCNc1nc(NCC)nc(N(C#N)C(C)C)n1 | -5.43
12 | O=C(NC1CCCC1)c1ccc(Cl)c(S(=O)(=O)N2CCOCC2)c1 | 16.1
13 | COc1ccc(C(=O)N2CCc3cc(OC)c(OC)cc3C2c2ccc(OC)c(OC)c2)cc1OC (configuration not stated) | -0.986
14 | COc1ccc(C(=O)Nc2ccccc2C(=O)NCc2cccnc2)cc1OC | -17.2
15 | O=C(NCc1cccnc1)c1cccc(S(=O)(=O)NCc2ccccc2)c1 | 9.69
16 | Clc1ccc(-c2cc(CN3CCOCC3)no2)cc1 | -2.2
17 | Cc1cc(C)n(CC(=O)n2c3ccccc3c3ccccc32)n1 | 30.6
18 | O=C(c1cccs1)N(Cc1ccc(Cl)cc1)C1CCS(=O)(=O)C1 (configuration not stated) | 4.09
19 | COc1ccc(C(=O)OCC(=O)NC(=O)NC2CCCC2)cc1OC | 9.28
20 | O=C(O)c1ccc(-n2nnnc2SCc2ccccc2F)cc1 | 10.5
21 | O=C(Nc1ccccc1)Nc1nnc(-c2cccs2)s1 | -7.75
22 | O=C(c1ccco1)N(Cc1ccc(Cl)cc1)C1CCS(=O)(=O)C1 (configuration not stated) | -8.3
23 | O=C(COc1ccccc1Cl)NNC(=O)c1ccc2nc[nH]c2c1 | 116
24 | COc1ccccc1N(CC(=O)NCC1CCCO1)C(=O)CNS(=O)(=O)c1ccc(Cl)cc1 (configuration not stated) | -9.55

Row | SMILES | activation [%]
25 | Cc1cc(C)cc(N(C(=O)C(F)(F)F)C(C(=O)NC2CCCCC2)c2cccs2)c1 (configuration not stated) | -9.93
26 | COc1ccc2oc(=O)c(C(=O)NCc3ccccn3)cc2c1 | -6.38
27 | O=C(NCc1ccccn1)c1ccccc1OCc1ccc(Cl)cc1Cl | -13.4
28 | CC1CCC(NC(=O)C2COc3ccccc3O2)CC1 (configuration not stated) | 10.4
29 | C=CCc1ccc(OCCOc2ccc(/C=N/n3cnnc3)cc2OCC)c(OC)c1 | 0.229
30 | CCCCOC(=O)c1cc(-c2ccc(/C=N/n3cnnc3)o2)ccc1Cl | 9.96
31 | N#Cc1c(-c2ccco2)cc(C2CC2)nc1N | -5.34
32 | COc1cc2c(cc1OC)C(Nc1ccccc1)=NC(C)(C)C2 | 4.87
33 | O=C(NCC1(O)CCCCC1)C1CCC(=O)N(Cc2ccccc2F)C1 (configuration not stated) | -10.8
34 | NC1=NC(=O)C(Cc2ccc(F)cc2)S1 (configuration not stated) | -5.09
35 | COc1cc(OC)c(OC)cc1/C=N/n1c(C)nc2ccccc2c1=O | 8.58
36 | O=C1Nc2cnc(Cl)nc2Nc2ccccc21 | 4.25
37 | COc1ccc(CN(C)C(=O)c2cc(-c3ccc(OC)c(OC)c3)nc3ccccc23)c(OC)c1 | -22.4
38 | COc1ccc(-c2cc(C(=O)N(C)Cc3ccc(OC)c(OC)c3OC)c3ccccc3n2)cc1OC | -7.27
39 | COc1ccc(F)cc1C(=O)C1CCCN(C(=O)c2ccc(C(C)=O)s2)C1 (configuration not stated) | -18.8
40 | Clc1ccc(OCCn2ccnc2)c(Cl)c1 | 4.01
41 | C=CCOc1cccc(C(=O)N2CCC(CCC(=O)NC3CC3)CC2)c1 | -12.5
42 | COc1ccc(CCNc2ccncn2)cc1OC | -4.77
43 | Cc1cc2cc(C#N)c(N3CCOCC3)nc2cc1Cl | -1.36
44 | CCN1CCN(CCCNC(=O)c2ccc3c(c2)N(Cc2ccccc2)CCS3)CC1 | 37.4
45 | Nc1[nH]c(C(=O)c2ccccc2)c(-c2c(F)cccc2F)c1C(=O)c1ccc(Cl)c(Cl)c1 | 58.5
46 | Cc1cn(CC(C)C)c(=O)n(-c2ccccc2)c1=O | -7.49
47 | COc1ccc(CC(=O)OCC(=O)N2CCc3ccccc32)cc1OC | 3.22
48 | COc1cc2c(cc1OC)CN(C(=O)Cc1ccccc1)CC2 | -4.85

Row | SMILES | activation [%]
49 | CC/C(O)=C1\C(=O)CC(C)(C)CC1=Nc1ccccc1C | -0.909
50 | CC(C)(C)c1ccc(C#C[C@@H]2C=C[C@H]3OC(=O)CC/C=C/CCC(=O)OC[C@H]3O2)cc1 | 14.5
51 | CC1CCc2nc(N)c(C#N)c(-c3ccncc3)c2C1 (configuration not stated) | -10.7
52 | Cc1c(C=O)c2ccccn2c1C(=O)c1ccc(F)cc1 | 0.457
53 | COc1ccccc1Nc1c2c(nc3ccc(N)cc13)CCCC2 | 11.6
54 | CN(C)c1ccc(CC(=O)N2CCCCC2c2cc(C(=O)Nc3ccccc3Cl)no2)cc1 (configuration not stated) | -26.1
55 | O=C(O)CNS(=O)(=O)c1ccc2c(c1)Cc1cc(S(=O)(=O)NCC(=O)O)ccc1-2 | -4
56 | CCc1cc2c(COC(=O)c3cccc(S(C)(=O)=O)c3)cc(=O)oc2cc1O | -16.9
57 | CCN(CC)C(=O)Cn1cc(C(=O)C(=O)N2CCN(Cc3ccccc3)CC2)c2ccccc21 | 11.5
58 | Cc1ccc(-c2nc3c(=O)n(C)c4ccccc4c3o2)cc1 | -7.37
59 | O=C(CC(c1ccccc1)c1ccco1)N1CCOCC1 (configuration not stated) | 34.3
60 | CC(C)CCC(O)(CCC(C)C)C(=O)NN1CCCCC1 | -21.7
61 | COc1ccc(C2=NN(c3ccc(C(=O)O)cc3)C(c3ccc(OC)c(OC)c3)C2)cc1 (configuration not stated) | -0.29
62 | CCOc1cc(C2C3=C(CC(C)(C)CC3=O)Nc3n[nH]c(C)c32)ccc1O (configuration not stated) | 0.859
63 | CC(C)CCN1C(=O)CSCC1(C)C(=O)NC(C)C (configuration not stated) | -4.81
64 | CCCc1nnc2c(N(C)S(=O)(=O)c3ccc(C)cc3)nc3ccccc3n12 | -6.68
65 | Cc1cc(=O)[nH]c2c1c(C)nn2C1CCCC1 | 1.46
66 | N#Cc1sc2nc(C3CC3)cc(-c3ccccc3)c2c1N | 1.96
67 | COc1cc2c(cc1OC)C1=C(C#N)CCC(=NC(=O)c3ccco3)N1CC2 | 11.7
68 | O=C(CN1C(=O)CCC1=O)Nc1cccc2c1C(=O)NC2=O | -11.5
69 | Cc1cc(-c2ccc(Br)cc2)n2nc(C)cc2n1 | -1.47
70 | CSc1ncccc1C(=O)NCCc1ccccc1F | 2.04
71 | CCSc1nnc2ccc(-c3ccc(C)cc3)nn12 | 0.044
72 | CSc1ccc2nnc(-c3cccc(F)c3)n2n1 | 2.54
